# High-throughput results: PubChem BioAssay, several laboratories
# PTEN del growth: growth suppression of PTEN-null HCT116, primary screen, cell-based, CellTiter-Glo; HCT116 PTEN-null viability, 60 h; stronger effect = lower value; viability, % at 10 µM; 1.2% of 140,000 active; AID 827, 2007;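 active means viability at or below a set limit, 4 SD under the median of all tested compounds, cut at about 3.7% in these data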;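 further: PTEN knockout HCT116 line with beta catenin targeted HCT116 as companion control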
# L major viab: Leishmania major promastigote growth inhibition, primary screen; 9% of 200,000 active; Leishmania major promastigotes, resazurin fluorescence viability; inhibition, % at 10 µM; in the data active means inhibition above about 50%;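 further: promastigotes grown with compound for 44 hours at 28 °C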
# bCat KO growth: primary screen for growth suppressors in beta-catenin knockout HCT116 cells (colon tumor, human) | 1.5% of 140,000 active | AID 818, 2007 | HCT116 beta-catenin knockout viability, CellTiter-Glo, 60 h; stronger effect = lower value | viability, % at 10 µM;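 active means viability at or under a set limit, the compound median less 4 SD, cut at about 6% in these data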;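 further: 0% = Hyamine 1622 control at 20 µM and 100% = untreated cell control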
# p97 inhibitor: inhibitors of human p97 ATPase, primary screen, biochemical. Transitional endoplasmic reticulum ATPase (Homo sapiens), P55072. recombinant p97 ATPase, Kinase-Glo ATP luminescence, 3 h. inhibition, % at 8 µM. 0.42% of 220,000 active; in the data active means inhibition above about 15%;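 further: 0% = DMSO vehicle and 100% = wells lacking enzyme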
# Target sequence (P55072 whole entry, looked up): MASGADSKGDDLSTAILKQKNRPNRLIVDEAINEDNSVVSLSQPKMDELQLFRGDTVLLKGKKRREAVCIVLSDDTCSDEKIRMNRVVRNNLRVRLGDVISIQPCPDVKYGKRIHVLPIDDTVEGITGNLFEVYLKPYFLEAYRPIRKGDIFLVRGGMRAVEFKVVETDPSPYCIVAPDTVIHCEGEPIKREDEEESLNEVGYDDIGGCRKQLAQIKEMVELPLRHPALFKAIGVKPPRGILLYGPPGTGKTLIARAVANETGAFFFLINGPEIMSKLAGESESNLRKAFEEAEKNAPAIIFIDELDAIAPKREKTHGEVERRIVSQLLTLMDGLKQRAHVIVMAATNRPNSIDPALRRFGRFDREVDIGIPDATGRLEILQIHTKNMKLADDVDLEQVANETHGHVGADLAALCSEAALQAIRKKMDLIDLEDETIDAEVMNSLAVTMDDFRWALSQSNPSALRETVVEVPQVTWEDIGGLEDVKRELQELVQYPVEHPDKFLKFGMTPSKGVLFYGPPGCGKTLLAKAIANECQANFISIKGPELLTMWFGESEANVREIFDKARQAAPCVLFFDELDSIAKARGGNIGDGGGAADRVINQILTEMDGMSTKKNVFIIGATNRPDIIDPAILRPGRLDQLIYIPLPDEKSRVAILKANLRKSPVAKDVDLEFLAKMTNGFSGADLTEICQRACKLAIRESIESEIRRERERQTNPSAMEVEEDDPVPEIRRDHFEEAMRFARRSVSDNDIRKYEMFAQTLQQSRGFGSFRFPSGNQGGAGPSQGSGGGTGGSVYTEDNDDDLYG
# INS promoter inh: inhibitors of insulin promoter-driven GFP, primary screen, imaging, TRM-6 cells (human fetal islet line), eGFP reporter, cell count; reporter expression induced with tamoxifen; inhibition, % at 2 µM; 0.9% of 130,000 active; AID 1273, 2008;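 active means inhibition above the mean plus 3 SD, with well images judged a real hit on visual review, cut at about 60% in these data, passing the limit was not always enough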
# ROMK primary: ROMK potassium channel modulators, primary screen, cell-based, thallium flux, MLSMR library; ATP-sensitive inward rectifier potassium channel 1 (Homo sapiens), P48048; Tet-inducible ROMK, thallium flux fluorescence; actives lie on both sides; B-score at 10 µM; 2% of 130,000 active; AID 1918, 2009;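 active means signal ratio slope over the read window, or its plate-corrected B-score, at least 3 SD from the plate mean, either direction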;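 further: B-score of the F/F0 ratio slope over 7 to 12 s after thallium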
# * marks the source's active call; other numbers are inactive results; / = not tested or not shown. Rows were chosen to be rich in hits. Some 10% of all compounds tested hit in one or more screens of this group.
SMILES,PTEN del growth,L major viab,bCat KO growth,p97 inhibitor,INS promoter inh,ROMK primary
Cc1ccc(C(=O)Nc2ccc3cn[nH]c3c2)cc1S(=O)(=O)N1CCCCC1,60.8,50.3*,73.1,2.5,15.4,-0.686
O=C(NCC(c1cccnc1)N1CCN(c2ccc(F)cc2)CC1)C1CCCCC1 (stereo unspecified),81.5,73.6*,94.8,-0.1,-85.7,-0.116
O=C(CCSCc1ccccc1Cl)NC1CCCCC1,/,-5.7,/,-5.9,-33.3,0
O=C(Nc1ccc([N+](=O)[O-])cn1)C1CC2CCC1C2 (stereo unspecified),79.8,-4.2,71.2,4.5,69.2*,-0.172
Cc1ccc2cc(C(c3nnnn3C3CCCC3)N(Cc3ccccc3)Cc3ccco3)c(=O)[nH]c2c1 (stereo unspecified),61.8,79.7*,66.7,2.2,-21.4,/
COc1cccc(OC)c1C(=O)N1CCN(Cc2ccccc2C)CC1,83.3,-5.9,89.8,1.3,7.1,-0.244
CC1CCCN(C(=O)c2ccc3c(c2NCCO)C(=O)c2ccccc2C3=O)C1 (stereo unspecified),59.3,91.3*,50.8,-7.2,28.1,-2
Nc1ccccc1-n1cccc1,/,/,/,5.6,/,/
CCN(CC)c1ccc(/C=C(/C#N)c2nc3ccccc3[nH]2)c(OC(C)C)c1,24.8,98.1*,34.5,10.8,-59.1,/
OC(COc1ccc2ccccc2c1Cl)CN1CCOCC1 (stereo unspecified),102.0,91.9*,93.8,2.2,-28.6,-0.343
Cc1ccc(C)c(NC(=O)CN(C)C(=O)c2cc3ccccc3o2)c1,/,2.9,/,2.1,-63.6,-0.0147
CCOCCCNCc1ccc(Cl)cc1,92.3,69.2*,93.2,6.6,-3.7,/
Cc1ccccc1NC(=O)N1CCCC(c2nc(-c3ccc(F)cc3)no2)C1 (stereo unspecified),90.2,2.3,94.5,-0.9,/,-0.534
CC1(C2CC(C(F)(F)F)n3nc(C(=O)O)cc3N2)CC1 (stereo unspecified),/,-10.4,/,3.9,/,0.104
CCOC(=O)c1c(NC(=O)C2CCCN(S(=O)(=O)c3ccccc3)C2)sc2c1CCCC2 (stereo unspecified),48.2,81.4*,20.3,3.6,-12.0,/
O=C(/C=C/c1cccs1)N1CCN(c2ccc(O)cc2)CC1,/,75.7*,/,-1.0,42.9,-0.177
Cc1ccc(C)c(NC(=S)c2ccccn2)c1,3.8*,98.3*,2.7*,-1.9,28.2,/
CCOc1ccc(N(CC(=O)Nc2cc(C)ccc2C)S(=O)(=O)c2c(C)[nH]c(=O)[nH]c2=O)cc1,/,/,/,-6.5,/,/
Cc1ccccc1-n1c(SCC(=O)c2cc(C)n(C)c2C)nnc1-c1ccncc1,89.1,39.9,89.5,-0.3,-3.0,-0.0358
COc1cccc(C(=O)NC2=NCCS2)c1,99.0,-1.7,89.8,-2.2,75.0*,/
CC(Sc1cccc[n+]1[O-])C(=O)Nc1ccc(Oc2ccccc2)cc1 (stereo unspecified),/,9.3,/,9.9,/,-0.955
O=C(c1noc2c1CCCC2)N1CCC(CO)(Cc2ccccc2Cl)CC1,/,4.8,/,2.5,/,-0.02
Cc1cc(Br)ccc1SCC(=O)OCC(=O)c1c(N)n(C)c(=O)n(C)c1=O,/,/,/,-1.5,/,/
CC(O/N=C/c1ccccc1OC(F)F)C(=O)Nc1cccc(S(=O)(=O)N2CCOCC2)c1 (stereo unspecified),90.5,50.6*,92.5,-6.7,14.3,-1.33
NC(=O)Cn1cnc2nc3n(c2c1=O)CCC3,/,-1.8,/,3.5,29.4,-1.86
SMILES,PTEN del growth,L major viab,bCat KO growth,p97 inhibitor,INS promoter inh,ROMK primary
O=C(N/N=C/c1ccccc1O)c1cccc(C(F)(F)F)c1,7.1,97.7*,11.1,-2.2,16.9,/
O=C(CSc1nnc(-c2ccc(S(=O)(=O)N3CCCC3)cc2)o1)NCc1ccccc1,85.4,99.4*,84.0,-2.7,-12.5,0.252
C1=C(c2ccccc2)Nc2ccccc2N=C1c1ccccc1,64.1,6.9,67.2,-4.9,6.7,/
CCOC(=O)c1cnc(SCC(=O)Nc2ccc(NC(=O)CC)c(OC)c2)nc1N,96.5,5.2,103.7,5.3,7.1,0.423
Cc1cccc(NC(=O)NCCc2c[nH]c3ccccc23)c1,68.5,88.6*,52.3,2.0,-2.6,/
O=C(CN1CCSCC1)N/N=C/c1cccc(Cl)c1,/,-10.0,/,-5.0,/,-0.853
Cc1ccc(-c2csc(N3C(=N)SCC3=O)n2)cc1,/,/,/,6.4,/,/
Oc1ccc(/C=N/Nc2cccc3cccnc23)c(O)c1,82.4,4.6,75.3,8.0,45.8,/
Cc1cc([N+](=O)[O-])cc(/C=N\NC(=O)C2COc3ccccc3O2)c1O (stereo unspecified),/,/,/,6.8,/,1.21
CCOC(=O)c1oc2ccc(CNCCO)c(Cl)c2c1C,93.6,96.7*,91.6,1.1,-183.7,-0.00882
O=c1c(C/C=C/c2ccccc2)c(O)ccn1CCc1c[nH]c2ccccc12,/,-1.8,/,1.4,30.0,0.0285
COc1ccc(-c2nn(C)c(=O)c3ccccc23)cc1NC(=O)Cn1nc(C)c2ccccc2c1=O,84.0,99.5*,65.1,5.5,44.0,/
c1cc(CNC23CC4CC(CC(C4)C2)C3)ccn1,/,84.4*,/,7.2,13.3,-0.0845
CC(OCC(O)CNCC1COc2ccccc2O1)c1ccc(Cl)cc1 (stereo unspecified),/,90.7*,/,2.4,/,-0.692
CCSc1ncc(/C=N/Nc2ccc(Cl)cc2)n1C,59.9,78.3*,58.0,-0.8,11.8,/
Cc1ccc(S(=O)(=O)Nc2ccc(NC(=O)Nc3cccc(C(F)(F)F)c3)cc2)cc1,1.6*,70.2*,1.2*,-0.9,/,/
Cn1ncc(Cl)c1C(=O)N1CCN(c2ncccn2)CC1,/,1.3,/,-0.4,/,0.664
O=C(CN(C(=O)CSc1nnc(COc2ccccc2)o1)c1ccc(F)cc1)NC1CCCCC1,48.4,52.4*,54.9,5.4,-60.0,/
Cc1cccc(N2CCN(C(=O)c3ccc(NS(=O)(=O)c4c(C)noc4C)cc3)CC2)c1C,79.8,97.4*,87.5,-0.1,-80.0,/
COc1ccc(S(=O)(=O)N(C(=O)C(C)C)c2ccc3oc(=O)sc3c2)cc1,99.0,-3.3,95.8,0.1,50.0,0.937
CC(C(=O)Nc1nccs1)c1ccc([N+](=O)[O-])cc1 (stereo unspecified),/,26.8,/,1.4,-17.6,0.179
CN1CCN(S(=O)(=O)c2ccc(NC(=O)Nc3cccc(Cl)c3)cc2)CC1,23.7,98.1*,22.5,2.3,6.2,-2
CCCc1cc(=O)[nH]c(SCC(=O)N(C)CC(=O)Nc2ccccc2CC)n1,95.1,-16.7,90.8,-3.2,/,/
COc1ccc(/C=N/OCC(=O)N2CC3(C)CC2CC(C)(C)C3)cc1OC (stereo unspecified),94.7,64.7*,90.5,-0.1,-84.4,/
O=C(N/N=C/c1ccc[nH]1)c1ccc([N+](=O)[O-])cc1,90.1,79.1*,94.6,-0.7,-44.8,/
